According to PubChem BioAssay AID1478 (National Center for Advancing Translational Sciences (NCATS), 2009):
About 860 (0.43%) of roughly 200,000 compounds were called active. The sample holds actives, similar compounds and a random draw of the others, so the mix is not that of the screen. Unmarked numbers belong to inactive results. Calls follow the shape of the dose curve; as a rule, active = well fitted inhibition curve with a large enough effect; inconclusive = small, poorly fitted or top-dose-only effect; inactive = flat fitted curve, though single readings scatter.

target: Cruzipain (Trypanosoma cruzi) (UniProt P25779); assay: qHTS Assay for Promiscuous and Specific Inhibitors of Cruzain (with detergent); conditions: purified cruzain, Z-FR-AMC fluorescence, 0.01% Triton; also: nearly all actives have a fitted effect of over 40% in size
Sequence (P25779 123-467 limits assumed): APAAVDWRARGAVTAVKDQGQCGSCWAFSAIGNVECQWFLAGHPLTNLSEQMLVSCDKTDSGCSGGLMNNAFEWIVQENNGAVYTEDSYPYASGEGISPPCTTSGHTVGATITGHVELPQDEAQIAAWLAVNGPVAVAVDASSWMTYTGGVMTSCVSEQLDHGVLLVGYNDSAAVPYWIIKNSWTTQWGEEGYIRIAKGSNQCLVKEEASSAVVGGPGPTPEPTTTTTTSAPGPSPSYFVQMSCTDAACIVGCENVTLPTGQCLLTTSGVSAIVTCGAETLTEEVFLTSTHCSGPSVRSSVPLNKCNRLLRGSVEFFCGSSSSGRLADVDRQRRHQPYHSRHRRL
Method: Cruzain (3.4.22.51) is a cysteine protease from the tropical parasite Trypanosoma cruzi. Dual qHTS experiment was performed against the NCGC compound collection in order to 1) identify novel inhibitors of the enzyme and 2) profile the compound collection for promiscuous inhibitors operating via colloidal aggregation (by performing detergent-free and detergent-containing comparison screens). Cruzain was assayed by the use of fluorogenic coumarin-based substrate Z-FR-AMC: proteolytic cleavage releases AMC, whose fluorescence is measured at 360 nm excitation and 450 nm emission. Purified cruzain was supplied by the labs of Prof. James McKerrow and Brian Shoichet, UC San Francisco.
This assay had 0.01% Triton X-100 concentration. See also releated assay "qHTS Assay for Promiscuous and Specific Inhibitors of Cruzain (without detergent)" with 0.00005% Triton X-100.
See following references for additional details:
Assay Provider: Shoichet, Brian; University of California, San Fancisco
Screening Center PI: Austin, C.P.
Screening Center: NIH Chemical Genomics Center [NCGC]
Buffer: 100 mM Sodium Acetate, pH 5.5, 5 mM DTT, Triton X-100 concentration: 0.01%.
Buffer in columns 3 and 4 as negative control (no enzyme).
Substrate solution: 2 uM final concentration of Z-FR-AMC (catalog number I-1160, Bachem) dispensed throughout the plate.
Enzyme: 1.5 nM Cruzain final concentration in columns 1, 2, 5-48. Column 1 is neutral (100% activity). Column 2 contained titration of covalent inhibitor K11777, starting concentration 1 mM, then 1:2 dilution in duplicate).
Three uL of enzyme or buffer were dispensed to 1536-well Greiner black solid bottom plates. Compounds and controls (23 nL) were transferred via Kalypsys PinTool. The plates were incubated for 15 min at room temperature, and then 1 uL of substrate solution was added to start the reaction. The plates were immediately transferred to and read 4 times every 30 seconds for 2 min on ViewLux High-throughput CCD imager (Perkin-Elmer) using 360 nm excitation and 450 nm emission fluorescence protocol. The fluorescence intensity difference between the third and the first time points (time lapse of 60 seconds) was used to compute reaction progress.
Potency is read from the fitted curve at half-maximal effect.

Row | Structure (SMILES) | max response, negative = inhibition [%] | Potency
1 | Cc1ccc(NC(=O)CSc2nnc3[nH]c(=O)cc(C)n23)cc1Cl | -1.01 | –
2 | N=c1oc2ccccc2cc1C(=O)N/N=C/c1ccccc1 | -4.25 | –
3 | O=C(NCC1CCCO1)/C(=C\c1ccco1)NC(=O)c1ccccc1 (stereo not given) | -1.92 | –
4 | NC(=S)N/N=C/c1coc2cc(Cl)ccc2c1=O | -8.88 | –
5 | CCOc1ccc(-c2nonc2NC(=O)c2oc3ccc(C)cc3c2C)cc1OCC | -1.93 | –
6 | COc1ccc(NC(=O)CSc2nnc(-c3nnn(-c4ccc(F)cc4)c3C)o2)cc1 | -0.381 | –
7 | Cc1ccccc1CSCCNC(=O)C1CCN(S(=O)(=O)Cc2ccccc2)CC1 | -4.58 | –
8 | CCOc1ccc(/C=N/NC(N)=S)cc1 | -18.1 | –
9 | Cc1cc(C(=O)COC(=O)CNC(=O)c2ccc(F)cc2)c(C)n1Cc1ccco1 | – | 14.1 µM (active)
10 | COC(=O)Cc1nc2ccccc2[nH]1 | 8.1 | –
11 | Cc1ccc(CNS(=O)(=O)c2ccc(C(=O)N(C)C)s2)cc1 | -0.386 | –
12 | O=C(/C=C/c1ccccc1)c1ccoc1 | -1.4 | –
13 | O=C(CC1N=C2c3ccccc3N=C(SCc3ccc(F)cc3)N2C1=O)NCc1cccs1 (stereo not given) | -4.42 | –
14 | Nc1nc(SCc2ccccc2Cl)n[nH]1 | 1.94 | –
15 | CC(=O)c1c(O)c(C)c(O)c(Cc2c(O)c3c(c(C(=O)/C=C/c4ccccc4)c2O)OC(C)(C)C=C3)c1O | -22.4 | –
16 | COc1ccc(-c2c3c(=O)n(C)c(=O)n(C)c3cn2-c2cccc(OC)c2)cc1 | -3.29 | –
17 | COc1ccc(OC)c(CNC(=O)Cn2nc(C)c3c(C)n(-c4ccccc4)nc3c2=O)c1 | -2.6 | –
18 | CCCCCn1c(CCCNC(=O)c2ccccc2OC)nc2ccccc21 | -1.13 | –
19 | CC(C)(C)c1ccc(C(=O)Nc2ccc3c(c2)CCCN3C(=O)c2cccs2)cc1 | -4.1 | –
20 | CCN(CC)S(=O)(=O)c1nnc(NC(=O)COc2ccccc2Cl)s1 | -2.1 | –
21 | O=C(CCOc1ccccc1)N(Cc1cccnc1)c1nc2ccc(Cl)cc2s1 | -5.3 | –
22 | Cc1cccc(C(=O)NCCCN2CCCC2=O)c1 | 6.06 | –
23 | CCOc1ccc(CNC(=O)c2cc(-c3ccc(Cl)s3)nc3ccccc23)cc1 | -0.709 | –

Row | Structure (SMILES) | max response, negative = inhibition [%] | Potency
24 | Cc1cccc(N2CCN(C(=O)CCn3c(=O)c4cccn4c4cccnc43)CC2C)c1 (stereo not given) | -4.9 | –
25 | CCN1CCCC1CNc1ncnc2c1[nH]c1ccc(F)cc12 (stereo not given) | – | 25.1 µM (active)
26 | Cc1cc(=O)c2cc(C(=O)Nc3cccc(C)c3C)ccc2[nH]1 | -3.15 | –
27 | Cc1cc2c(cc3c(SCc4cccc(Cl)c4)nnc(C)n32)o1 | -4.57 | –
28 | CCc1nc(-c2cc(S(=O)(=O)N3CCN(c4ccc(OC)cc4)CC3)ccc2OC)no1 | -3.17 | –
29 | COc1ccc(C(=O)N2CC3(C)CC2CC(C)(C)C3)cc1OC (stereo not given) | -2.5 | –
30 | CC(=O)c1ccc(NC(c2ccc(F)cc2)c2nnc(-c3ccccc3)o2)cc1 (stereo not given) | -5.26 | –
31 | COc1ccc(Cl)cc1NC(=O)Cn1c(=O)c2ccccc2n2nncc12 | -4.81 | –
32 | Clc1ccc(-c2nnc(SCc3nc4ccccc4s3)o2)cc1 | -2.22 | –
33 | O=C(OCN1C(=O)c2ccccc2C1=O)/C(=C\c1ccco1)NC(=O)c1ccccc1 | – | 0.316 µM (active)
34 | Cc1ccc(-c2onc(C)c2C)cc1S(=O)(=O)Nc1ccccn1 | -0.474 | –
35 | O=S(=O)(c1ccccc1)c1nc(-c2ccc(Cl)cc2Cl)oc1N1CCCCC1 | -15.9 | –
36 | CC(=O)Nc1ccc(NC(=O)C2CCCN(S(=O)(=O)c3ccc4c(c3)CCCC(=O)N4)C2)cc1 (stereo not given) | -1.66 | –
37 | CCc1ccc(N(CC)C(=O)CCn2cnc3onc(-c4ccc(F)cc4)c3c2=O)cc1 | -2.73 | –
38 | CCCCn1c(CCCNC(=O)CC)nc2ccccc21 | -2.07 | –
39 | C=CC(=O)c1ccc2ccccc2c1 | – | 3.98 µM (active)
40 | O=C(NCc1ccccn1)c1ccc2nc(-c3ccco3)c(-c3ccco3)nc2c1 | – | 22.4 µM (active)
41 | COc1cccc(C(=O)NCC(=O)OCc2cc(=O)n3ccsc3n2)c1 | -1.65 | –
42 | CCN1CCN(C(c2ccc(C)cc2)c2c(O)cc(C)n(Cc3ccco3)c2=O)CC1 (stereo not given) | 0.51 | –
43 | O=C1OC(/C=C/c2ccccc2)=NC/1=C/c1ccco1 | – | 3.98 µM (active)
44 | CCOc1ccc(CNC(=O)C2CCCN(S(=O)(=O)N(CC)c3ccc(OCC)cc3)C2)cc1 (stereo not given) | 3.48 | –
45 | COc1cc(Cl)c(NC(=O)C(NS(=O)(=O)c2cccs2)C(C)C)c(OC)c1 (stereo not given) | -0.797 | –
46 | CCOc1cc(-c2nnc(SCC(=O)NC3CCCCC3)nc2-c2ccc(OC)c(OCC)c2)ccc1OC | 0.915 | –

Row | Structure (SMILES) | max response, negative = inhibition [%] | Potency
47 | COc1ccc(OC(C)C(=O)NCCc2nc3ccccc3[nH]2)cc1 (stereo not given) | -6.04 | –
48 | Cc1ccc(-c2cc(C(=O)Oc3ccccc3Cl)no2)cc1C | -5.97 | –
49 | OCc1cnc(SCc2ccc(F)cc2)n1Cc1ccc(F)cc1 | -1.84 | –
50 | O=C(Nc1cc(C(F)(F)F)ccc1Cl)c1nc2ccccc2nc1N1CCCCC1 | 2.61 | –
51 | CCCCn1c(=N)c(S(=O)(=O)c2ccccc2)cc2c(=O)n3cccc(C)c3nc21 | 0.669 | –
52 | c1ccc2cc3c(NCCN4CCOCC4)ccnc3cc2c1 | – | 28.2 µM (active)
53 | COCCNC(=O)COc1ccccc1C | 1.74 | –
54 | COC(=O)c1sccc1S(=O)(=O)N(CC(=O)Nc1ccc(C)c(F)c1)c1ccc(C)c(C)c1 | -3.08 | –
55 | CCCCCn1c(CCNC(=O)c2ccc(F)cc2)nc2ccccc21 | – | 4.47 µM (active)
56 | O=C(COc1ccccc1)NCCc1nc2ccccc2[nH]1 | – | 15.8 µM (active)
57 | CC(=O)c1ccc(S(=O)(=O)N2CCC(Oc3ccc(-n4cnnn4)cc3)CC2)cc1 | 0.367 | –
58 | COC(=O)C(C)N(C#N)c1nc(C)nc(C)n1 (stereo not given) | 4.3 | –
59 | CCCn1c(=N)c(C(=O)NCc2ccccc2)cc2c(=O)n3cccc(C)c3nc21 | -0.842 | –
60 | Cc1cc(-c2ccc(C)c(S(=O)(=O)N3c4ccccc4CC3C)c2)on1 (stereo not given) | -1.84 | –
61 | CCOc1ccc(CNC(=O)C2CCCN(c3nnc(C)c4c(C)n(-c5ccccc5)nc34)C2)cc1 (stereo not given) | -6.21 | –
62 | O=C(C1COc2ccccc2O1)N(Cc1cccnc1)c1nc2c(F)cc(F)cc2s1 (stereo not given) | -3.06 | –
63 | CC(=O)NC1=NN(C(C)=O)C(C)(c2ccc(Cl)s2)S1 (stereo not given) | – | 28.2 µM (active)
64 | c1ccc(CSc2nnc(-c3ccco3)c(-c3ccco3)n2)cc1 | – | 14.1 µM (active)
65 | CC(=O)Nc1cc(C(=O)NCc2ccc(F)cc2Cl)ccc1Sc1ccc(Cl)cc1 | 1.77 | –
66 | CC(C)c1ccc(NC(=O)Cn2nnc(C(=O)NCCc3ccccc3)c2N)cc1 | 0.0037 | –
67 | Cc1ccc(-c2c3c(=O)n(C)c(=O)n(C)c3cn2-c2ccccc2O)cc1 | 0.548 | –
68 | COc1ccc(Cc2nc3ccc(C(=O)NCc4ccc(OC)cc4OC)cc3o2)cc1 | -5.34 | –
69 | COc1ccc(Cn2c(=O)c3oc4ccccc4c3n(CC(=O)Nc3ccc(F)cc3F)c2=O)cc1 | -0.479 | –

Row | Structure (SMILES) | max response, negative = inhibition [%] | Potency
70 | COc1cc(OC)c(NC(=O)c2cnc(N3CCCC3)nc2C)cc1Cl | -6.84 | –
71 | O=C(CSc1ncc(S(=O)(=O)c2ccc(Br)cc2)c(=O)[nH]1)Nc1ccc2c(c1)OCCO2 | -23.7 | –
72 | CCOC(=O)C1CCN(C(c2ccc(F)cc2)c2sc3nc(-c4ccco4)nn3c2O)CC1 (stereo not given) | -3.73 | –
73 | CSc1nn(Cc2cccc(C)c2)c(N)c1S(=O)(=O)c1ccccc1 | -5.62 | –
74 | Cc1ccccc1OCC(=O)NCC(=O)OCC(=O)c1ccc2ccccc2c1 | – | 5.01 µM (active)
75 | Cc1ccc2nc(/C(C#N)=C/c3ccc(-c4ccc(C(=O)OC(C)C)cc4)o3)[nH]c2c1 | -3.11 | –
76 | Cc1cccc(C(=O)NCCc2nc3ccccc3n2Cc2ccccc2Cl)c1 | – | 8.91 µM (active)
77 | COc1ccc(Cl)cc1NC(=O)CNc1ccccc1F | -7.98 | –
78 | COc1ccc(OCCCn2c(C)nc3cc(C)c(C)cc32)cc1 | -3.67 | –
79 | Fc1ccc(-c2nc(Nc3cccc(Cl)c3)nc3c2COc2ccccc2-3)cc1 | -3.92 | –
80 | CC(=O)c1cccc(Nc2ccc3cc(S(=O)(=O)N4CCC(C)CC4)ccc3n2)c1 | -2.76 | –
81 | Cc1cccc(NC(=O)CSc2ncc(-c3ccccc3)[nH]2)c1C | -4.22 | –
82 | Cc1ccc(-n2c(SCC(=O)Nc3ncc(Cl)cc3Cl)nc3ccccc32)cc1 | 0.0613 | –
83 | Cc1ccc(CSc2nc3ccsc3c(=O)n2CCC(C)C)cc1 | -1.1 | –
84 | O=C(NCCN1CCN(Cc2ccccc2)CC1)c1cc2c(=O)[nH]c3ccccc3c2s1 | -12.6 | –
85 | CCn1c(=N)c(S(=O)(=O)c2ccc(F)cc2)cc2c(=O)n3ccccc3nc21 | – | 22.4 µM (active)
86 | COC(=O)c1ccc(Cn2c(SCC(=O)N(C)c3ccccc3)nc3ccccc32)cc1 | -5.82 | –
87 | Cc1ccccc1-c1nc(SCC(=O)N(C)c2ccccc2)c2c(=O)n(C)c(=O)n(C)c2n1 | 0.835 | –
88 | CCOc1ccccc1NC(=O)CCn1cnnn1 | 2.1 | –
89 | Cc1ccc(S(=O)(=O)NC(=O)COc2ccccc2C)cc1 | -0.523 | –
90 | O=S(=O)(NCCc1nnc2ccc(SCc3ccc(Cl)cc3Cl)nn12)c1ccccc1 | -7.61 | –
